Measurements: PubChem BioAssay (NCATS)
Results filed as inconclusive are left out. Entries that show only a call come without a potency. Values without a mark were called inactive. Active and inactive are the calls of the source. Calls follow the shape of the dose curve; as a rule, active = well fitted curve in the direction sought with a large enough effect; inconclusive = small, poorly fitted or top-dose-only effect, or another doubt; inactive = no such curve, though single readings can be large; an effect the other way counts as inactive or inconclusive. Square brackets hold non-standard residues; d marks the D form. Peptide text beside a SMILES is read from it. * marks the point of attachment. dPhe(4-Cl) = N[C@H](Cc1ccc(Cl)cc1)C(=O)O; d2Nal = N[C@H](Cc1ccc2ccccc2c1)C(=O)O; AFC = O=c1cc(C(F)(F)F)c2ccc(N*)cc2o1; dCit = NC(=O)NCCC[C@@H](N)C(=O)O; d3Pal = N[C@H](Cc1cccnc1)C(=O)O

Key:
[1] = molecular target: Cellular tumor antigen p53 (Homo sapiens) (UniProt P04637); experiment: Primary qHTS for small molecule compounds that upregulate eGFP-tagged delta133p53alpha (in N-terminal) cells. (AID 2060322); details: NCI-H358 eGFP-delta133p53alpha fluorescence, 24 h; activation: hits give high values; also: nearly all actives have a fitted effect of over 75% in size; also: potency is read from the fitted curve at half-maximal effect;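 as to activation: cells pre-induced with doxycycline then dosed without doxycycline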
Cellular tumor antigen p53 (Homo sapiens), sequence (P04637 whole entry, looked up): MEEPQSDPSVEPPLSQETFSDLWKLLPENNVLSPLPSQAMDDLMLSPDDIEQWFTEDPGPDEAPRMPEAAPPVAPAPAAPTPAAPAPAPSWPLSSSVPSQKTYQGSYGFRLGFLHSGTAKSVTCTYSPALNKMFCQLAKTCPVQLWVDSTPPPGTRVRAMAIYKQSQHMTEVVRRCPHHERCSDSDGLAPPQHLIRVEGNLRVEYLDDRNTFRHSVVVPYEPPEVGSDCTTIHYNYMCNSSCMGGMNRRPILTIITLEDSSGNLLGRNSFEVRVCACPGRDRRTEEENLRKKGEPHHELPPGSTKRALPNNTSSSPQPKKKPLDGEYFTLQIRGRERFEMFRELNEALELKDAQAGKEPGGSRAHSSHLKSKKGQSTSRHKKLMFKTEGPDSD
Method in brief: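 NCI-H358 cells pre-induced 24 h with 10 ng/ml doxycycline for eGFP-delta133p53alpha, plated dox-free and exposed 24 h at 37C to titrated compounds. Fixed, Hoechst-stained; gated GFP peak intensity by laser scanning cytometry, normalized to DMSO (0%) and 57.5 uM 5-azacytidine (100%).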

[2] = molecular target: Aldehyde dehydrogenase, mitochondrial (Homo sapiens) (UniProt P05091); experiment: qHTS for Inhibitors of the Aldehyde Dehydrogenase Family (ALDH2) Primary screen (AID 2061308); details: ALDH2 enzyme inhibition qHTS, 1536-well; series mostly up to 56 µM; also: nearly all actives have a fitted effect of over 55% in size
[3] = molecular target: Retinaldehyde dehydrogenase 3 (Homo sapiens) (UniProt P47895); experiment: qHTS for Inhibitors of the Aldehyde Dehydrogenase Family (ALDH1A3) Primary screen (AID 2061315); details: ALDH inhibition qHTS; series mostly up to 56 µM

Row | SMILES | activation [1] | Potency [2] | Potency [3] | activity change, negative = inhibition [2] | activity change, negative = inhibition [3] | Potency [1]
1 | C=C1CC[C@H]2[C@@](C)(CCC(O)[C@@]2(C)CO)[C@@H]1/C=C/C(=C\C(=O)O)C(=O)O (stereo not given in full) | -2.29% | inactive | inactive | – | – | –
2 | CC1(CO)CCCC2(C)C3COC(=O)C3=CC(O)C12 (stereo not given) | -8.04% | inactive | inactive | – | – | –
3 | CC1(C)CCC[C@@]2(C)C1[C@H](OC(=O)/C=C/C=C/C(=O)O)C=C1COC(=O)[C@@]12O (stereo not given in full) | -13% | inactive | inactive | – | – | –
4 | C[C@@H]1O[C@@H](O[C@H]2[C@H](O[C@H]3[C@H](O[C@H]4CC[C@@]5(C)C(CC[C@]6(C)C5CC=C5[C@@H]7CC(C)(C)C[C@@H](O)[C@]7(C)CC[C@]56C)[C@@]4(C)CO)O[C@H](C(=O)O)[C@@H](O)[C@@H]3O)OC[C@H](O)[C@@H]2O)[C@H](O)[C@H](O)[C@H]1O (stereo not given in full) | 3.82% | inactive | inactive | – | – | –
5 | C/C=C(/C)C(=O)O[C@H]1C[C@]2(C)O[C@@H]2[C@@H](OC(C)=O)[C@@]2(C)CC[C@@](O)(C(C)C)[C@H]12 | -19.1% | inactive | inactive | – | – | –
6 | CC1CC2OC3(OC2C(C)(C)O)C1C1(C)CCC24CC25CCC(O[C@@H]2OC[C@@H](O)[C@H](O)[C@H]2O)C(C)(C)C5CC=C4C1(C)C3O (stereo not given in full) | -18.8% | inactive | inactive | – | – | –
7 | CC(=O)N1CCN(Cc2ccc([C@H](C)Nc3nccc(N4C(=O)OC[C@@H]4C(C)C)n3)cc2)CC1 | -16.1% | inactive | inactive | – | – | –
8 | CC1OC(OC2C(OC3C(O[C@H]4CC[C@@]5(C)C(CC[C@]6(C)C5CC=C5C7CC(C)(C)CC(O)[C@]7(C)CC[C@]56C)C4(C)C)OC(C(=O)O)C(O)C3O)OCC(O)C2O)C(O)C(O)C1O (stereo not given in full) | 3.57% | inactive | inactive | – | – | –
9 | COc1ccc2c(NC(=O)Nc3cccc(C(F)(F)F)n3)ccnc2c1 | 16.1% | inactive | inactive | – | – | –
10 | COc1ccc(CCc2nc3cc(-c4c(C)noc4C)ccc3n2CC(C)N2CCOCC2)cc1Cl (stereo not given) | 3.67% | inactive | inactive | – | – | –
11 | CC12CCC3c4ccc(O)cc4CCC3C1CC(OC1OC(C(=O)O)C(O)C(O)C1O)C2O (stereo not given) | -10.3% | inactive | inactive | – | – | –
12 | CC(C)(O)C1CCC(C)(C2CCC3(C)C4CCC5C(C)(C(=O)OC6OC(CO)C(O)C(O)C6O)C(O)CC(O)C56CC46CCC23C)O1 (stereo not given) | -11.5% | inactive | inactive | – | – | –
13 | CC(=O)C1=CCC2C3CC=C4CC(O)CC(O)C4(C)C3C(O)CC12C (stereo not given) | 6.11% | inactive | inactive | – | – | –
14 | Cc1cnn(-c2ccccc2)c1NC(=O)COCc1ccccc1 | 0.333% | inactive | inactive | – | – | –
15 | C[C@]12CCC[C@](C)(C(=O)O)C1CCC13CC(CO)C(CCC12)C3 (stereo not given in full) | -19.1% | inactive | inactive | – | – | –
16 | COc1ccc([C@H]2OC[C@H]3[C@@H]2CO[C@@H]3c2ccc(O[C@@H]3O[C@H](CO)C(O)[C@H](O)[C@H]3O)c(OC)c2)cc1OC (stereo not given in full) | -1.79% | inactive | inactive | – | – | –
17 | C[C@@H]1C(=O)OC[C@H]2C(C(=O)O)=C[C@@H]3CC(C)(C)C[C@]312 | -6.87% | inactive | inactive | – | – | –
18 | CCC(C)C(=O)OC[C@H]1O[C@H](O[C@H]2O[C@H](CO)[C@@H](O)[C@H](O)[C@H]2O)[C@H](O)[C@@H](O)[C@@H]1O (stereo not given in full) | 1.53% | inactive | inactive | – | – | –
19 | NC[C@@H]1O[C@@H](O[C@@H]2[C@@H](O[C@@H]3O[C@H](CO)[C@@H](O)[C@H]3O)[C@H](O)[C@@H](N)C[C@H]2N)[C@@H](N)[C@H](O)[C@H]1O | -0.893% | – | – | -0.412% [at 11.2 µM] | -9.15% [at 11.2 µM] | –
20 | CC/C=C/CC1=C(CCCCCCCC(=O)O)CCC1=O | -17.9% | inactive | inactive | – | – | –
21 | C=C1C[C@]23C[C@H]1[C@@H](O)C[C@H]2[C@@]12C=C[C@H](O)[C@@](C)(C(=O)O1)[C@H]2[C@@H]3C(=O)O | -13% | inactive | inactive | – | – | –
22 | CC(=O)N[C@H](Cc1ccc2ccccc2c1)C(=O)N[C@H](Cc1ccc(Cl)cc1)C(=O)N[C@H](Cc1cccnc1)C(=O)N[C@@H](CO)C(=O)N[C@@H](Cc1ccc(O)cc1)C(=O)N[C@H](CCCNC(N)=O)C(=O)N[C@@H](CC(C)C)C(=O)N[C@@H](CCCN=C(N)N)C(=O)N1CCC[C@H]1C(=O)N[C@H](C)C(N)=O (Ac-[d2Nal][dPhe(4-Cl)][d3Pal]SY[dCit]LRP[dA]-NH2) | 13% | inactive | inactive | – | – | –
23 | CC(C)=CCC[C@](C)(O[C@@H]1O[C@H](CO[C@@H]2O[C@H](CO)[C@@H](O)[C@H](O)[C@H]2O)[C@@H](O)[C@H](O)[C@H]1O)C1CC[C@]2(C)[C@@H]1[C@H](O)CC1[C@@]3(C)CC[C@H](O[C@@H]4O[C@H](CO)[C@@H](O)[C@H](O)[C@H]4O[C@@H]4O[C@H](CO)[C@@H](O)[C@H](O)[C@H]4O)C(C)(C)[C@@H]3CC[C@]12C (stereo not given in full) | -6.25% | inactive | inactive | – | – | –

Row | SMILES | activation [1] | Potency [2] | Potency [3] | activity change, negative = inhibition [2] | activity change, negative = inhibition [3] | Potency [1]
24 | C[C@H]1C[C@H]2[C@@H]3CCC4=CC(=O)C=C[C@]4(C)[C@@]3(F)[C@@H](O)C[C@]2(C)[C@@]1(O)C(=O)COP(=O)(O)O | 1% | inactive | inactive | – | – | –
25 | COC(=O)C1=C[C@@H](O)[C@@H](O)[C@H](O[C@@H]2O[C@H](COC(=O)/C=C/c3ccccc3)[C@@H](O)[C@H](O)[C@H]2O)C1 | -3.05% | inactive | inactive | – | – | –
26 | Cc1nc2ccc(Oc3ccc(F)cc3)cc2c(=O)n1C[C@H]1CCCN(C(C)C)C1 | -12.4% | inactive | inactive | – | – | –
27 | CC(=O)N[C@@H](CC(C)C)C(=O)N[C@@H](CCC(=O)O)C(=O)N[C@@H](CCC(=O)O)C(=O)N[C@@H](CC(=O)O)C(=O)Nc1ccc2c(C(F)(F)F)cc(=O)oc2c1 (Ac-LEED-{AFC}) | 2.33% | inactive | inactive | – | – | –
28 | C/C=C(\C)C(=O)O[C@@H]1[C@@H](C)[C@]2(O)[C@@H]3C=C(C)C(=O)[C@H]3CC(CO)=C[C@H]2C2C(C)(C)[C@@]21OC(=O)C(C)CC (stereo not given in full) | -1.79% | inactive | inactive | – | – | –
29 | CC1CC(C(O)C(C)(C)O)OC2CC3(C)C4(C)CCC5C(C)(C)C(=O)CCC5(C)C4CCC3(O)C12O (stereo not given) | -11.5% | inactive | inactive | – | – | –
30 | COc1cc(C)c(C(=O)O[C@H]2[C@@H](OC(C)=O)[C@H](n3ccc(=O)[nH]c3=O)O[C@@H]2CO)c(OC)c1 | -10.7% | inactive | inactive | – | – | –
31 | C=C1C(=O)O[C@@H]2C[C@]3(C)[C@@H](CCC(C)=O)[C@@H]3C[C@H]12 | 5.36% | inactive | inactive | – | – | –
32 | CC1OC(OC2C(O)C(C(=O)O)OC(OC3CCC4(C)C(CCC5(C)C4C=CC4=C6CC(C)(C)CC(O)C6(C)CCC45C)C3(C)C)C2OC2OCC(O)C(O)C2O)C(O)C(O)C1O (stereo not given) | -19.1% | inactive | inactive | – | – | –
33 | O=C(NCc1ccc(OC(F)(F)F)cc1)C1c2c(F)cccc2C(=O)N1CCc1ccccn1 (stereo not given) | 11.6% | inactive | inactive | – | – | –
34 | O=C(Nc1cccc2cccnc12)c1ccc(N2C(=O)[C@@H]3C4C=CC(C4)[C@@H]3C2=O)cc1 | 2.33% | inactive | inactive | – | – | –
35 | CC1(C)CCCC2(C)C(C(=O)O)=CCC12 (stereo not given) | -24.4% | inactive | inactive | – | – | –
36 | CC1=C2CC(C)(C)CC2C(O)C2=C(C1)C(=O)OC2O (stereo not given) | -7.14% | inactive | inactive | – | – | –
37 | CC1CCC2C(C)(C)CC(C)(CO)C2(O)C1C(=O)O (stereo not given) | 15.3% | inactive | inactive | – | – | –
38 | C=C[C@@]1(C)CC(=O)C2[C@](C)(O1)[C@@H](OC(C)=O)[C@@H](O)[C@H]1C(C)(C)CCC[C@]21C (stereo not given in full) | -4.33% | inactive | inactive | – | – | –
39 | CC1OC(O[C@@H]2[C@H](O)[C@@H](OC3OC(CO)C(O)C(O)C3O)[C@H](OC(=O)[C@]34CCC(C)(C)C[C@H]3C3=CCC5[C@@]6(C)CC[C@H](O[C@@H]7O[C@H](C(=O)O)[C@@H](O)[C@H](O[C@@H]8OC[C@@H](O)[C@H](O)[C@H]8O)[C@H]7O[C@@H]7O[C@H](CO)[C@H](O)[C@H](O)[C@H]7O)[C@@](C)(C=O)C6CC[C@@]5(C)[C@]3(C)C[C@H]4O)O[C@@H]2C)C(O)C(O)C1OC1OCC(O)C(O)C1O (stereo not given in full) | 5.34% | – | – | 2.11% [at 11.2 µM] | 11.9% [at 11.2 µM] | –
40 | CO[C@H]1/C=C/C=C/C=C/C[C@H](OC(=O)[C@@H](C)NC(=O)C2CCCCC2)[C@H](C)[C@@H](O)/C(C)=C/CCc2cc(O)cc(c2)NC(=O)C1 | – | inactive | inactive | – | – | 2.81 µM (active)
41 | CC(=O)OCC(=O)Nc1cc(C#N)cc(NC(=O)COC(C)=O)c1Cl | 2.33% | inactive | inactive | – | – | –
42 | CC(=O)OC1[C@H]2[C@@H](C[C@@H](C)[C@@H]3C=CC(=O)[C@@]13C)OC(=O)[C@@H]2C (stereo not given in full) | – | inactive | inactive | – | – | 21.3 µM (active)
43 | C/C=C(\C)C(=O)OC1C=C(C)CC(OC(=O)c2ccc(O)cc2)C2C1(C)CCC2(O)C(C)C (stereo not given) | -7.63% | inactive | inactive | – | – | –
44 | O=C(O[C@H]1[C@@H]2C[C@@H]3OC[C@@](O)([C@H]2[C@H](O[C@@H]2O[C@H](CO)[C@@H](O)[C@H](O)[C@H]2O)O3)[C@@H]1O)c1ccccc1 | 5.36% | inactive | inactive | – | – | –
45 | COc1cc(NC(=O)Nc2cccc(CNC(=O)O[C@H]3CCOC3)c2)ccc1-c1cnco1 | 7.14% | inactive | inactive | – | – | –
